# Laboratory results reported in the supplement of paper PMC6555819.
# What was measured:
# Experiment in all cases: PBM binding z-score (relative to random genomic background probes); higher = stronger binding; sequences stand for … in GC…GCGATTGACAGCGTAGAATGAAGG
# [1] = tested on: FXR:RXRa (NR concentration 270 nM, RXRa partner concentration 90 nM)
# In short: (§1)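 Antibodies against each partner of ligand-free nuclear receptor dimers (one per run) detected binding on custom Agilent 4×180K protein-binding microarrays after 1 h incubation. The double-stranded probes had 34-nt variable regions carrying direct-repeat seeds, single-nucleotide variants, half-site ablations and random human genomic background sequences. Binding z-scores, from regression-normalized fluorescence, use the random background probes as reference.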
# [2] = tested on: LXRa:RXRa (NR concentration 270 nM, RXRa partner concentration 90 nM)
# In short: as §1
# [3] = tested on: LXRa homodimer (NR concentration 270 nM)
# In short: as §1
# [4] = tested on: LXRb:RXRa (NR concentration 270 nM, RXRa partner concentration 90 nM)
# In short: as §1
# [5] = tested on: LXRb homodimer (NR concentration 270 nM)
# In short: as §1
# [6] = tested on: PPARa:RXRa (NR concentration 270 nM, RXRa partner concentration 90 nM)
# In short: as §1
# [7] = tested on: PPARg:RXRa (NR concentration 180 nM, RXRa partner concentration 90 nM)
# In short: as §1
# [8] = tested on: PPARg:RXRa 270nM:90nM, anti-RXR (NR concentration 270 nM, RXRa partner concentration 90 nM)
# In short: as §1
# [9] = tested on: PPARg:RXRa 30nM:10nM, anti-RXR (NR concentration 30 nM, RXRa partner concentration 10 nM)
# In short: as §1
# [10] = tested on: PPARg:RXRa 90nM:30nM, anti-RXR (NR concentration 90 nM, RXRa partner concentration 30 nM)
# In short: as §1
# [11] = tested on: PPARg:RXRa DBDmut IVT, anti-RXR (DBD mutation: RXRa K156A/R161A, NR concentration 270 nM, RXRa partner concentration 90 nM)
# In short: as §1
# [12] = tested on: PPARg:RXRa IVT, anti-PPARg (NR concentration 270 nM, RXRa partner concentration 90 nM)
# In short: as §1
# [13] = tested on: PPARg DBDmut:RXRa IVT, anti-PPARg (DBD mutation: PPARg1 K132A/R137A, NR concentration 270 nM, RXRa partner concentration 90 nM)
# In short: as §1
# [14] = tested on: PPARg DBDmut IVT, anti-PPARg (DBD mutation: PPARg1 K132A/R137A, NR concentration 270 nM)
# In short: as §1
# [15] = tested on: PPARg homodimer (NR concentration 180 nM)
# In short: as §1
# [16] = tested on: PXR:RXRa (NR concentration 270 nM, RXRa partner concentration 90 nM)
# In short: as §1
# [17] = tested on: PXR homodimer (NR concentration 270 nM)
# In short: as §1
# [18] = tested on: RARa:RXR (NR concentration 270 nM, RXRa partner concentration 90 nM)
# In short: as §1
# [19] = tested on: RARa homodimer (NR concentration 270 nM)
# In short: as §1
# [20] = tested on: RARb:RXRa (NR concentration 270 nM, RXRa partner concentration 90 nM)
# In short: as §1
Sequence,PBM binding z-score [1],PBM binding z-score [2],PBM binding z-score [3],PBM binding z-score [4],PBM binding z-score [5],PBM binding z-score [6],PBM binding z-score [7],PBM binding z-score [8],PBM binding z-score [9],PBM binding z-score [10],PBM binding z-score [11],PBM binding z-score [12],PBM binding z-score [13],PBM binding z-score [14],PBM binding z-score [15],PBM binding z-score [16],PBM binding z-score [17],PBM binding z-score [18],PBM binding z-score [19],PBM binding z-score [20]
TAGCCTAGGTCCTGCGGGCCAGTATAGTGTCGGC,-1.69,-1.08,-1.14,-1.49,-1.06,-1.2,-0.732,-0.789,-0.922,-1.13,-1.61,-0.181,-1.11,-0.969,-1.72,-0.971,-1.03,-0.898,-1.52,-0.954
ATATGTAGCTTATCGGGTCATTCAGTTTGCGCAT,2.02,2.21,1.13,2.2,1.08,2.5,0.837,0.994,0.318,0.857,1.01,1.81,1.36,1.64,1.05,3.2,8.3,2.8,0.765,1.72
TGAATGAGGTTATGAGATCAGGGAACGTTGCAAA,1.67,1.4,-0.558,0.95,-0.381,3.11,1.64,1.96,0.899,1.31,1.33,2.1,0.285,-0.0697,0.328,0.684,0.16,1.57,-0.0238,1.39
GATACAGGGTCAGCTAGAGGACAGAGTATGGAAA,4.89,3.3,-0.154,2.61,-0.241,4.58,3.93,3.23,1.06,2.12,1.12,2.33,0.573,0.147,2.5,3.17,0.27,4.99,0.599,4.34
GCATATAGGTAATGCAAGGTGAAAGTCCGATTGT,0.366,1.83,-0.0493,0.568,-0.489,1.74,1.05,1.15,0.286,0.74,4.12,3.49,0.246,0.658,0.642,0.573,0.208,1.73,0.262,0.407
GCTAGGAGGCCATTTGGGTCACTCAATGACGGGC,0.677,0.0368,-0.495,0.118,-0.985,1.73,0.825,0.402,-0.518,0.187,1.91,2.38,-0.861,-0.88,0.287,1.21,1.1,1.04,-0.719,1.95
TCATATAGGGAATACAGGTGAAAGTCGGCATCTA,1.31,1.1,0.252,0.958,0.236,1.92,1.16,2.76,4.44,3.22,3.35,2.3,1.03,1.07,1.14,0.862,0.632,1.2,1.4,0.823
ATATGTAGGTTACATCCGGGTCATTCGGGCTATG,2.27,4.61,1.71,2.96,1.11,4.42,5.83,5.08,2.18,4.17,7.29,7.46,3.23,1.74,1.58,3.48,1.47,3.61,0.896,2.27
ATACCAAGGTGAGCGTGAGGTCGTTGATACTAAC,1.64,1.3,0.0516,1.31,-0.401,2.05,1.03,0.903,0.0304,0.391,1.54,2.2,0.262,-0.46,0.827,3.26,0.571,2.34,0.154,1.97
TAGCCTAGGTCATTGGGCCATTATAGTACGCATC,4.57,3.93,1.08,2.84,0.197,4.22,4.13,3.99,1.45,3.32,3.37,4.19,0.472,0.314,2.65,1.86,-0.263,2.7,-0.217,3.56
GATACAGGGTCAACGCCAGAGTACGCGTATTGAT,7,4.57,-0.128,3.91,0.0606,5.69,6.17,5.78,2.67,4.5,3.53,4.25,0.296,0.699,2.98,4.11,0.215,5.05,0.72,4.7
CCCATTAGTTGACCATAAGGGCAACCGAAGCTCG,1.1,0.851,0.582,0.755,0.614,0.65,0.359,0.482,-0.068,0.346,-0.253,0.593,0.0546,-0.0766,2.18,0.867,0.974,1.05,1.57,1.7
GGAACGAGGGCATTCGAGTTGATAGCGTGGCGAT,1.41,1.5,-0.572,-0.00424,-0.698,1.35,0.634,0.67,-0.488,0.214,3.44,2.02,-0.574,-0.961,0.0421,3.71,1.79,0.221,-0.388,1.85
TCATATAGGTAATAGAGGTGAAAGTCGGCATCTA,1.47,1.99,0.555,1.43,0.0572,2.96,2.3,3.61,4.55,4.02,4.53,4.06,1.5,0.929,0.919,1.12,0.895,1.92,1.02,1.27
